Measured values from PubChem BioAssay (NCATS).
Records with an inconclusive call do not appear. Activity calls are given as the source filed them. Calls follow the shape of the dose curve; as a rule, active = well fitted curve in the direction sought with a large enough effect; inconclusive = small, poorly fitted or top-dose-only effect, or another doubt; inactive = no such curve, though single readings can be large; an effect the other way counts as inactive or inconclusive.

Key:
[1] = P-glycoprotein substrates identified in KB-8-5-11 adenocarcinoma cell line, qHTS therapeutic library screen (AID 1346987); also: nearly all actives have a fitted effect of over 65% in size; also: potency is read from the fitted curve at half-maximal effect; as to activity change, negative = cytotoxicity: % is scaled to controls: 0 for no effect and ±100 for the full control effect
Procedure, shortened: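 Compounds are pinned in dose-response onto KB-8-5-11 cells (500 cells/well, colchicine-free medium) and left 72 h at 37 degree C. CellTiter-Glo luminescence then yields AC50 values.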

[2] = Primary qHTS for inhibitors of nuclear receptor binding SET domain protein 2 (NSD2) in an RCH-ACV wild type WT cells (2C) (AID 1645877); also: nearly all actives have a fitted effect of over 70% in size; also: potency is read from the fitted curve at half-maximal effect; as to activity change, negative = cell killing: % is scaled to controls: 0 for no effect and ±100 for the full control effect
[3] = target: Glutathione peroxidase 1 (Homo sapiens) (UniProt P07203); assay: Primary qHTS Assay for Inhibitors of Recombinant Selenoprotein Glutathione Peroxidase 1 (GPX1) (AID 1845191); also: nearly all actives have a fitted effect of over 65% in size; as to activity, negative = inhibition: % is scaled to controls: 0 for no effect and ±100 for the full control effect
Procedure, shortened: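 GPX1 10 nM, GR 100 nM, GSH 1 mM, NADPH 0.5 mM, CHP 0.5 mM (final). 30-min cpd preincubation, RT. Ex340/Em450 read t=0, t=15 min.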

[4] = target: Phospholipid hydroperoxide glutathione peroxidase GPX4 (Homo sapiens) (UniProt P36969); assay: Primary qHTS Assay for Inhibitors of Recombinant Selenoprotein Glutathione Peroxidase 4 (GPX4) (AID 1845192); also: nearly all actives have a fitted effect of over 65% in size; as to activity change, negative = inhibition: % is scaled to controls: 0 for no effect and ±100 for the full control effect
Procedure, shortened: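 qHTS, GR-coupled: GPX4 200 nM + cpd 30 min RT → GSH 1 mM, NADPH 0.5 mM, GR 100 nM → CHP 0.5 mM start; fluor 340/450 at t0 and t15 min; no-enzyme wells as control.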

[5] = target: Luciferin 4-monooxygenase (Photinus pyralis) (UniProt P08659); assay: Primary firefly luciferase (FLuc) qHTS assay for identification of artifact compounds. (AID 1845220); conditions: outcome: dose series up to 54.1 µM unless noted; also: nearly all actives have a fitted effect of over 60% in size;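 as to activity change, negative = inhibition: plate controls were DMSO vehicle for no effect and no enzyme for full effect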
Procedure, shortened: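 In this counter-screen for luciferase artifacts, test compounds met substrate (10 uM each luciferin and ATP) before 10 nM enzyme started the reaction. Light output was measured 5 min later.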

[6] = test system: Nanoluciferase (engineered Oplophorus gracilirostris luciferase); assay: Primary Nanoluciferase (NLuc) qHTS assay for identification of artifact compounds. (AID 1845222);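 also: NLuc secreted into diluted conditioned medium of S16 cells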
Procedure, shortened: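 Using secreted nanoluciferase in S16 culture medium (0.22 um filtered, 1:55 dilution), compounds were preincubated 15 min at RT. Signal was generated with Nano-Glo reagent (1:100) over 5 min.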

[7] = test system: CRL-7250; assay: Cytotoxic Profiling of Annotated Libraries Using Quantitative High-Throughput Screening (AID 1296008); conditions: Five cell lines viability, CellTiter-Glo ATP luminescence, 48-72 h; max response: stronger effect = lower value; also: nearly all actives have a fitted effect of over 60% in size; also: potency is read from the fitted curve at half-maximal effect
Procedure, shortened: (§1)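 Compounds were pin-transferred onto cells and incubated 48 or 72 hr at 37 degree Celsius, 95% humidity. CellTiter-Glo was added, plates sat 10 min at room temperature, then ATP-coupled luminescence was imaged as the viability read-out.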

[8] = test system: HEK293; assay: as above; conditions: Five cell lines viability, CellTiter-Glo ATP luminescence, 48-72 h; max response: stronger effect = lower value
Procedure, shortened: as §1

[9] = test system: HaCat; assay: as above; conditions: Five cell lines viability, CellTiter-Glo ATP luminescence, 48-72 h; max response: stronger effect = lower value
Procedure, shortened: as §1

[10] = test system: NIH3T3; assay: as above; conditions: Five cell lines viability, CellTiter-Glo ATP luminescence, 48-72 h; max response: stronger effect = lower value
Procedure, shortened: as §1

[11] = test system: C33A; assay: Primary qHTS to identify gynecologic anti-cancer compounds using libraries of approved drugs and bioactive compounds (AID 1345084); conditions: Gynecologic cancer cell panel viability, ATPlite luminescence, 48 h; series mostly up to 57.5 µM; also: nearly all actives have a fitted effect of over 55% in size; also: potency is read from the fitted curve at half-maximal effect
Procedure, shortened: (§2)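 Measured: luminescence after ATPlite addition (15 min, RT). Exposure: 48 h, 37 C, 5% CO2.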

[12] = test system: CASKI; assay: as above; conditions: Gynecologic cancer cell panel viability, ATPlite luminescence, 48 h; series mostly up to 57.5 µM
Procedure, shortened: as §2

[13] = test system: Es-2; assay: as above; conditions: Gynecologic cancer cell panel viability, ATPlite luminescence, 48 h; series mostly up to 57.5 µM
Procedure, shortened: as §2

[14] = test system: HeLa; assay: as above; conditions: Gynecologic cancer cell panel viability, ATPlite luminescence, 48 h; series mostly up to 57.5 µM
Procedure, shortened: as §2

[15] = test system: Hek293T; assay: as above; conditions: Gynecologic cancer cell panel viability, ATPlite luminescence, 48 h, control line for the selectivity index; series mostly up to 57.5 µM
Procedure, shortened: as §2

[16] = test system: OV90; assay: as above; conditions: Gynecologic cancer cell panel viability, ATPlite luminescence, 48 h; series mostly up to 57.5 µM
Procedure, shortened: as §2

[17] = test system: PA-1; assay: as above; conditions: Gynecologic cancer cell panel viability, ATPlite luminescence, 48 h; series mostly up to 57.5 µM
Procedure, shortened: as §2

[18] = test system: Tov-21-G; assay: as above; conditions: Gynecologic cancer cell panel viability, ATPlite luminescence, 48 h; series mostly up to 57.5 µM
Procedure, shortened: as §2

[19] = test system: Tov112D; assay: as above; conditions: Gynecologic cancer cell panel viability, ATPlite luminescence, 48 h; series mostly up to 57.5 µM
Procedure, shortened: as §2

[20] = Primary qHTS for inhibitors of nuclear receptor binding SET domain protein 2 (NSD2) in an isogenic RCH-ACV NSD2 p.E1099K mutant (9B) (AID 1645876); also: nearly all actives have a fitted effect of over 70% in size; also: potency is read from the fitted curve at half-maximal effect

Chain of Phospholipid hydroperoxide glutathione peroxidase GPX4 (Homo sapiens) (P36969 whole entry, looked up): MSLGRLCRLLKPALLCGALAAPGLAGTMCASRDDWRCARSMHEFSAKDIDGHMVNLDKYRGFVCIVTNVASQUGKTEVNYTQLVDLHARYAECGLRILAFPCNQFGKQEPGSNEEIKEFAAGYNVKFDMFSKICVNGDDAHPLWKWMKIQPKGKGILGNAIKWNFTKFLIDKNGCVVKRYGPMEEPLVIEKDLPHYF
Chain of Glutathione peroxidase 1 (Homo sapiens) (P07203 whole entry, looked up): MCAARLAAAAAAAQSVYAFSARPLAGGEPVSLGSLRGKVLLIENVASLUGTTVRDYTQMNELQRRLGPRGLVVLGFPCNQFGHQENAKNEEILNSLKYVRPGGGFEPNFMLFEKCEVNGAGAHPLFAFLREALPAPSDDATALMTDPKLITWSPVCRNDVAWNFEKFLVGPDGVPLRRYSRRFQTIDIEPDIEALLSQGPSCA

CO[C@H]1C[C@H](O[C@H]2CC[C@@]3(C)C(=CCC4C3CC[C@]3(C)[C@@H](C5=CC(=O)OC5)CC[C@]43O)C2)O[C@@H](C)[C@@H]1O[C@@H]1O[C@H](CO[C@@H]2O[C@H](CO)[C@@H](O)[C@H](O)[C@H]2O)[C@@H](O)[C@H](O)[C@H]1O (stereo not given in full)
inactive: activity change, negative = cytotoxicity [1] 3.8% [at 9.29 µM] | activity change, negative = cell killing [2] -4.53% [at 9.23 µM] | Potency [3] | Potency [4] | activity change, negative = inhibition [5] 0.797% [at 11.6 µM] | activity, negative = inhibition [6] 3.27% [at 11.6 µM] | max response [7] -12.8% | max response [8] -7.06% | max response [9] -7.84% | max response [10] -5.72% | activity change, negative = cytotoxicity [11] 5.08% [at 11.6 µM] | activity change, negative = cytotoxicity [12] 22.6% [at 11.6 µM] | activity change, negative = cytotoxicity [13] -0.369% [at 11.6 µM] | activity change, negative = cytotoxicity [14] 1.26% [at 11.6 µM] | activity change, negative = cytotoxicity [15] -20.2% [at 11.6 µM] | activity change, negative = cytotoxicity [16] 5.84% [at 11.6 µM] | activity change, negative = cytotoxicity [17] 10.4% [at 11.6 µM] | activity change, negative = cytotoxicity [18] -1.43% [at 11.6 µM] | activity change, negative = cytotoxicity [19] -28.4% [at 11.6 µM]

N#Cc1ccc([C@H]2CCCC[C@H]2O)cc1C(F)(F)F
inactive: Potency [1] | Potency [20] | Potency [2] | Potency [3] | Potency [4] | outcome [5] | Potency [6] | max response [7] 1.6% | max response [8] -11% | max response [9] -7.91% | max response [10] -1.88% | Potency [11] | Potency [12] | Potency [13] | Potency [14] | Potency [15] | Potency [16] | Potency [17] | Potency [18] | Potency [19]

CN[C@@H]1C[C@H]2O[C@@](C)([C@@H]1OC)n1c3ccccc3c3c4c(c5c6ccccc6n2c5c31)C(=O)NC4
active: Potency [1] 58 nM | Potency [20] 37.2 nM | Potency [2] 59 nM | Potency [7] 3.7 nM | Potency [8] 231 nM | Potency [9] 184 nM | Potency [11] 1260 nM | Potency [12] 251 nM | Potency [13] 631 nM | Potency [14] 282 nM | Potency [15] 4470 nM | Potency [16] 316 nM | Potency [17] 251 nM | Potency [19] 891 nM
inactive: Potency [3] | outcome [5] | Potency [6]

CNC(=O)c1cc(C#N)cc(C)c1NC(=O)c1cc(Br)nn1-c1ncccc1Cl
active: Potency [8] 13000 nM
inactive: Potency [20] | Potency [3] | Potency [4] | outcome [5] | Potency [6] | max response [7] 0.534% | max response [9] -17.6% | max response [10] -18.9% | Potency [11] | Potency [12] | Potency [13] | Potency [14] | Potency [15] | Potency [16] | Potency [17] | Potency [18] | Potency [19]

CC1=C[C@H]2O[C@@H]3C[C@H]4OC(=O)/C=C/C=C/C(=O)OCC/C(C)=C/C(=O)OC[C@@]2(CC1)[C@]4(C)[C@]31CO1
inactive: Potency [3] | Potency [4] | outcome [5] inactive [at 25.7 µM] | Potency [6]
active: Potency [1] 17.8 nM | Potency [20] 5.6 nM | Potency [2] 3.2 nM | Potency [7] 25.2 nM | Potency [8] 8 nM | Potency [9] 112 nM | Potency [10] 28.2 nM | Potency [12] 112 nM | Potency [13] 25.1 nM | Potency [14] 89.1 nM | Potency [17] 70.8 nM | Potency [18] 89.1 nM

COC1CC(O[C@H]2CC[C@]3(C)C4CC[C@]5(C)[C@@H](C6=CC(=O)OC6)[C@@H](OC(C)=O)C[C@]5(O)C4CC[C@@H]3C2)OC(C)C1O[C@@H]1O[C@H](CO)[C@@H](O)[C@H](O)[C@H]1O (stereo not given in full)
active: Potency [1] 544 nM | Potency [20] 383 nM | Potency [2] 483 nM | Potency [7] 385 nM | Potency [8] 485 nM | Potency [9] 1720 nM | Potency [11] 631 nM | Potency [12] 3160 nM | Potency [13] 794 nM | Potency [15] 1410 nM | Potency [16] 3160 nM | Potency [17] 1120 nM | Potency [18] 562 nM | Potency [19] 355 nM
inactive: Potency [3] | Potency [4] | outcome [5] | Potency [6] | max response [10] 4.46%

CC(=O)OC[C@]12C[C@H](O)C(C)=C[C@H]1O[C@@H]1[C@H](O)[C@@H](OC(C)=O)[C@@]2(C)[C@]12CO2
inactive: Potency [3] | Potency [4] | outcome [5] | Potency [6]
active: Potency [1] 14.3 nM | Potency [20] 6.4 nM | Potency [7] 36 nM | Potency [8] 8.1 nM | Potency [9] 90.4 nM | Potency [10] 45.3 nM | Potency [11] 447 nM | Potency [12] 31.6 nM | Potency [13] 199 nM | Potency [14] 178 nM | Potency [15] 89.1 nM | Potency [16] 12600 nM | Potency [17] 1780 nM | Potency [18] 178 nM | Potency [19] 100 nM

C[N@@+]1(CC2CC2)CC[C@]23c4c5ccc(O)c4O[C@H]2C(=O)CC[C@@]3(O)[C@H]1C5
inactive: Potency [1] | Potency [20] | Potency [2] | Potency [4] | outcome [5] | Potency [6] | max response [7] 2.78% | max response [8] 0.678% | max response [9] -19.5% | max response [10] 2.77% | Potency [11] | Potency [12] | Potency [13] | Potency [14] | Potency [15] | Potency [16] | Potency [17] | Potency [18] | Potency [19]

OCc1nnc2n1-c1ccc(Cl)cc1C(c1ccccc1Cl)=NC2
inactive: Potency [1] | Potency [20] | Potency [2] | Potency [3] | Potency [4] | outcome [5] | Potency [6] | max response [7] 0.641% | max response [8] -7.41% | max response [9] -38% | Potency [11] | Potency [12] | Potency [13] | Potency [14] | Potency [15] | Potency [16] | Potency [18] | Potency [19]
